Assay results published in PubChem BioAssay (EPA / NIEHS).
The source made the active and inactive calls. The calls were made as follows: active = hit-call score of the fitted dose curve at least 0.9, where 1 is the maximum; inactive = score below 0.9.

Experiments:
Conditions in all cases: mRNA level, 48 h; actives raise or lower the signal
[1] = read-out: ABC Transporter (ABCB1), ABCB1 (gene 5243); experiment: LTEA_HepaRG_ABCB1: Life Technologies and Expression Analysis (LTEA) Assay for ABC Transporter (ABCB1) using HepaRG (AID 2283460)
Procedure, shortened: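 ABCB1 transcript level measured by TaqMan qRT-PCR against three housekeeping genes after 48 h chemical exposure of differentiated HepaRG cells. Top concentration 100 uM, half-log steps, eight points, 0.5% DMSO vehicle; bidirectional fit relative to DMSO.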

[2] = read-out: growth arrest and DNA damage 45 (GADD45B), GADD45B (gene 4616); experiment: LTEA_HepaRG_GADD45B: Life Technologies and Expression Analysis (LTEA) Assay for growth arrest and DNA damage 45 (GADD45B) using HepaRG (AID 2283461)
Procedure, shortened: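 Differentiated HepaRG cells, plated 48 h then switched to serum-free induction medium, were exposed 48 h in duplicate to eight half-log concentrations from 100 uM in 0.5% DMSO; mRNA quantified by qRT-PCR, normalized to ACTB/GAPDH/POLR2A, bidirectional fit versus DMSO.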

[3] = read-out: ABC Transporter (ABCC3), ABCC3 (gene 8714); experiment: LTEA_HepaRG_ABCC3: Life Technologies and Expression Analysis (LTEA) Assay for ABC Transporter (ABCC3) using HepaRG (AID 2283462)
Procedure, shortened: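 HepaRG cells in serum-free induction medium were exposed for 48 h in duplicate to 8-point half-log concentrations topping at 100 uM in 0.5% DMSO. ABCC3 mRNA was measured by qRT-PCR normalized to ACTB, GAPDH and POLR2A, with bidirectional fitting versus DMSO.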

[4] = read-out: ABC Transporter (ABCC2), ABCC2 (gene 1244); experiment: LTEA_HepaRG_ABCC2: Life Technologies and Expression Analysis (LTEA) Assay for ABC Transporter (ABCC2) using HepaRG (AID 2283464)
Procedure, shortened: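 HepaRG cells were plated 48 h, switched to serum-free induction medium, then exposed in duplicate for 48 h to 8 concentrations (top 100 uM, half-log steps, 0.5% DMSO). ABCC2 mRNA was measured by qRT-PCR normalized to ACTB/GAPDH/POLR2A; bidirectional fitting versus DMSO.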

[5] = read-out: Broad substrate specificity ATP-binding cassette transporter ABCG2 (Homo sapiens) (UniProt Q9UNQ0); experiment: LTEA_HepaRG_ABCG2: Life Technologies and Expression Analysis (LTEA) Assay for ABC Transporter (ABCG2) using HepaRG (AID 2283465)
Procedure, shortened: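 ABCG2 transcript was quantified by TaqMan qRT-PCR against three housekeeping genes in HepaRG cells. Cells were treated in duplicate for 48 h across an 8-point half-log series up to 100 uM, with 0.5% DMSO vehicle. Gain or loss versus DMSO was fit.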

[6] = read-out: ATP-citrate lyase (ACLY), ACLY (gene 47); experiment: LTEA_HepaRG_ACLY: Life Technologies and Expression Analysis (LTEA) Assay for ATP-citrate lyase (ACLY) using HepaRG (AID 2283466)
Procedure, shortened: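 ACLY mRNA quantified by qRT-PCR on Fluidigm arrays against three housekeeping genes, after 48 h chemical treatment of HepaRG cells (top concentration 100 uM, half-log steps, 0.5% DMSO vehicle). Up- or down-regulation fitted relative to DMSO.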

[7] = read-out: Peroxisomal acyl-coenzyme A oxidase 1 (ACOX1) gene, ACOX1 (gene 51); experiment: LTEA_HepaRG_ACOX1: Life Technologies and Expression Analysis (LTEA) Assay for Peroxisomal acyl-coenzyme A oxidase 1 (ACOX1) gene using HepaRG (AID 2283467)
Procedure, shortened: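 ACOX1 transcript levels were quantified by TaqMan qRT-PCR against three housekeeping genes after 48 h chemical exposure of differentiated human HepaRG cells. Exposure used eight half-log steps topping at 100 uM, 0.5% DMSO vehicle, in duplicate. Bidirectional curve fits were made relative to DMSO.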

[8] = read-out: Alkaline Phosphatase, Placental (ALPP) gene, ALPP (gene 250); experiment: LTEA_HepaRG_ALPP: Life Technologies and Expression Analysis (LTEA) Assay for Alkaline Phosphatase, Placental (ALPP) gene using HepaRG (AID 2283468)
Procedure, shortened: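 Differentiated human HepaRG cells were plated and cultured 48 h, then exposed in duplicate for 48 h in serum-free induction medium to eight half-log concentrations from 100 uM in 0.5% DMSO. ALPP mRNA was measured by TaqMan qRT-PCR, normalized to ACTB, GAPDH, POLR2A.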

[9] = read-out: Bcl-2 (BAD) gene, BAD (gene 572); experiment: LTEA_HepaRG_BAD: Life Technologies and Expression Analysis (LTEA) Assay for Bcl-2 (BAD) gene using HepaRG (AID 2283469)
Procedure, shortened: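 Read-out: qRT-PCR of BAD mRNA, normalized to three housekeeping genes. Human HepaRG cultures got 48 h chemical exposure in 0.5% DMSO, duplicate eight-point half-log series topping at 100 uM. Gain or loss of signal fitted versus DMSO vehicle.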

[10] = read-out: Bcl-2 (BAX) gene, BAX (gene 581); experiment: LTEA_HepaRG_BAX: Life Technologies and Expression Analysis (LTEA) Assay for Bcl-2 (BAX) gene using HepaRG (AID 2283470)
Procedure, shortened: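 Human HepaRG cells treated in duplicate for 48 h across eight concentrations (max 100 uM, 0.5% DMSO); BAX expression measured by qRT-PCR.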

[11] = read-out: adenosine kinase (ADK) gene, ADK (gene 132); experiment: LTEA_HepaRG_ADK: Life Technologies and Expression Analysis (LTEA) Assay for adenosine kinase (ADK) gene using HepaRG (AID 2283471)
Procedure, shortened: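 Following 48 h exposure of HepaRG cells in 0.5% DMSO (top concentration 100 uM, duplicate wells), ADK mRNA induction or suppression was measured by qRT-PCR, normalised to ACTB/GAPDH/POLR2A, and fitted bidirectionally relative to vehicle.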

[12] = read-out: Alpha-fetoprotein (AFP) gene, AFP (gene 174); experiment: LTEA_HepaRG_AFP: Life Technologies and Expression Analysis (LTEA) Assay for Alpha-fetoprotein (AFP) gene using HepaRG (AID 2283472)
Procedure, shortened: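 Measures AFP mRNA change in HepaRG after 48 h chemical exposure (8 half-log concentrations, highest 100 uM, 0.5% DMSO). Fold change relative to DMSO, fitted in both directions.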

[13] = read-out: Apoptosis regulator Bcl-2 (Homo sapiens) (UniProt P10415); experiment: LTEA_HepaRG_BCL2: Life Technologies and Expression Analysis (LTEA) Assay for Bcl-2 gene using HepaRG (AID 2283475);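 also: BCL2 transcript by TaqMan qRT-PCR normalised to ACTB GAPDH and POLR2A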
Procedure, shortened: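 Each chemical was tested in duplicate on HepaRG cultures held in serum-free induction medium for 48 h, highest concentration 100 uM with half-log dilutions. Transcript levels came from multiplexed qRT-PCR, normalised to housekeeping genes; activity was scored in either direction relative to DMSO.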

[14] = read-out: Bcl-2 (BID) gene, BID (gene 637); experiment: LTEA_HepaRG_BID: Life Technologies and Expression Analysis (LTEA) Assay for Bcl-2 (BID) gene using HepaRG (AID 2283476)
Procedure, shortened: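 Assay used HepaRG hepatic cells treated 48 h in serum-free medium with half-log dilutions from 100 uM. Endpoint: BID mRNA, qRT-PCR, normalized to ACTB/GAPDH/POLR2A.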

Caspase-3 (Homo sapiens) = Caspase-3 (Homo sapiens) (UniProt P42574); experiment: LTEA_HepaRG_CASP3: Life Technologies and Expression Analysis (LTEA) Assay for cysteine-aspartic acid protease (CASP3) using HepaRG (AID 2283477)
Caspase-3 (Homo sapiens), sequence (P42574 whole entry, looked up): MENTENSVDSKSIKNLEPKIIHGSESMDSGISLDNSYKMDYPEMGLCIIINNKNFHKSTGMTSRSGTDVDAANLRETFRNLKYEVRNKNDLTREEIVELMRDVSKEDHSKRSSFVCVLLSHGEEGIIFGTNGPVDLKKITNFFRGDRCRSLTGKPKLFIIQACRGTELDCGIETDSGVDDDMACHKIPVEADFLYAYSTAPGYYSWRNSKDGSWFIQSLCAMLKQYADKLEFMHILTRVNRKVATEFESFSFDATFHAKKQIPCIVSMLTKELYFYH
Procedure, shortened: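 Differentiated human HepaRG cells in serum-free induction medium were exposed 48 h to 8-point half-log concentrations from 100 uM (0.5% DMSO vehicle). CASP3 mRNA was measured by qRT-PCR, normalised to ACTB, GAPDH and POLR2A, with bidirectional fitting against DMSO.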

[15] = read-out: Cytochrome P450 (CYP24A1), CYP24A1 (gene 1591); experiment: LTEA_HepaRG_CYP24A1: Life Technologies and Expression Analysis (LTEA) Assay for Cytochrome P450 (CYP24A1) using HepaRG (AID 2283478)
Procedure, shortened: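 Differentiated HepaRG cells, pre-cultured 48 h, were exposed in duplicate for 48 h in serum-free induction medium to 8 half-log concentrations (top 100 uM, 0.5% DMSO). CYP24A1 mRNA was quantified by TaqMan qRT-PCR, normalized to ACTB/GAPDH/POLR2A, fitted bidirectionally versus DMSO.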

[16] = read-out: Cytochrome P450 (CYP1A2), CYP1A2 (gene 1544); experiment: LTEA_HepaRG_CYP1A2: Life Technologies and Expression Analysis (LTEA) Assay for Cytochrome P450 (CYP1A2) using HepaRG (AID 2283479)
Procedure, shortened: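 Differentiated human HepaRG cells in serum-free induction medium were exposed in duplicate for 48 h to 8-point half-log concentrations up to 100 uM in 0.5% DMSO. CYP1A2 mRNA measured by qRT-PCR, normalized to ACTB, GAPDH, POLR2A; bidirectional fit vs DMSO.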

Measured: AC50

Apoptosis regulator Bcl-2 (Homo sapiens), sequence (P10415 whole entry, looked up): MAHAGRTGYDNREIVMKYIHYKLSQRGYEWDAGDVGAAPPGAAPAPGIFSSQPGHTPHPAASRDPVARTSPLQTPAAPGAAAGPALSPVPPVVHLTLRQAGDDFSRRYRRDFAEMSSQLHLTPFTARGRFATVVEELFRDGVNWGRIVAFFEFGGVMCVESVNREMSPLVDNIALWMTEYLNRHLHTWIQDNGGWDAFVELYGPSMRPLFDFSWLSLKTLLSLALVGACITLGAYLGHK
Broad substrate specificity ATP-binding cassette transporter ABCG2 (Homo sapiens), sequence (Q9UNQ0 whole entry, looked up): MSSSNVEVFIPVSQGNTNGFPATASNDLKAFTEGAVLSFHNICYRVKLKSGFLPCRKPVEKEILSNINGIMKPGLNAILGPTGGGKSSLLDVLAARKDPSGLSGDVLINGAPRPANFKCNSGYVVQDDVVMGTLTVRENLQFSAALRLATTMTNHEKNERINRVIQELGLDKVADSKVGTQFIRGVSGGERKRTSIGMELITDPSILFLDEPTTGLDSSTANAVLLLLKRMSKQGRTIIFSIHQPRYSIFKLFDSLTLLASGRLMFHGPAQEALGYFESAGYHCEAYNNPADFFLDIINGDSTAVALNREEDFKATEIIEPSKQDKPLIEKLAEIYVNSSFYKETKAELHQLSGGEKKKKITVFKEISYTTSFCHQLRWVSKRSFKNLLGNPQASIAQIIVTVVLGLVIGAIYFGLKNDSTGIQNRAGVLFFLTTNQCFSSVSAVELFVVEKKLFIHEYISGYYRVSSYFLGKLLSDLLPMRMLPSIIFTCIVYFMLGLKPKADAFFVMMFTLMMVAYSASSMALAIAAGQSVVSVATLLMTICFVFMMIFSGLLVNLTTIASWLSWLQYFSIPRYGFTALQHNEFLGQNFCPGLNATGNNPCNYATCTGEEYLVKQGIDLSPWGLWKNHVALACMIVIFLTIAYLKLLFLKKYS

O=S1OCC2C(CO1)C1(Cl)C(Cl)=C(Cl)C2(Cl)C1(Cl)Cl (stereo unspecified)
active: [6] 87.1 µM | [7] 53.9 µM | [12] 50 µM | [13] 84.7 µM | [16] 35.4 µM
inactive: all other assays above

C[C@H]1[C@H](c2ccc(Cl)cc2)SC(=O)N1C(=O)NC1CCCCC1
inactive: [3] | [4] | [7] | [9] | [11] | [14] | Caspase-3 (Homo sapiens) | [15]
active: [1] 32.8 µM | [2] 82.2 µM | [5] 39.7 µM | [6] 79.7 µM | [8] 32.1 µM | [10] 77.2 µM | [12] 36.7 µM | [13] 76 µM | [16] 83.9 µM

CN1CSC(=S)N(C)C1
active: [16] 34.7 µM
inactive: all other assays above

CC[C@H](C)[C@H]1O[C@]2(C=C[C@@H]1C)C[C@@H]1C[C@@H](C/C=C(\C)[C@@H](O[C@H]3C[C@H](OC)[C@@H](O[C@H]4C[C@H](OC)[C@@H](O)[C@H](C)O4)[C@H](C)O3)[C@@H](C)/C=C/C=C3\CO[C@@H]4[C@H](O)C(C)=C[C@@H](C(=O)O1)[C@]34O)O2 (tested in a mixture with another compound)
active: [1] 55.2 µM | [2] 7.13 µM | [3] 46.5 µM | [4] 30.2 µM | [5] 13.7 µM | [6] 52.2 µM | [7] 30.2 µM | [8] 9.57 µM | [10] 7.73 µM | [13] 9.08 µM | [16] 10.9 µM
inactive: [9] | [11] | [12] | [14] | Caspase-3 (Homo sapiens) | [15]

CC(C)N(C(=O)COc1nnc(C(F)(F)F)s1)c1ccc(F)cc1
active: [7] 19.4 µM | [12] 37.6 µM
inactive: all other assays above

O=[N+]([O-])/N=C1\NCCN1Cc1ccc(Cl)nc1
active: [1] 15.9 µM | [4] 24.9 µM | [5] 35.3 µM | [7] 29.7 µM | [11] 35.2 µM | [12] 31.7 µM | Caspase-3 (Homo sapiens) 26.7 µM | [16] 23.6 µM
inactive: all other assays above

N#Cc1c(Cl)c(Cl)c(Cl)c(C#N)c1Cl
active: [10] 23.9 µM | [16] 13.7 µM
not listed: [8]
inactive: all other assays above

CC1(C)C(C=C(Cl)Cl)C1C(=O)OC(C#N)c1ccc(F)c(Oc2ccccc2)c1 (stereo unspecified)
active: [1] 24.5 µM | [4] 50 µM | [5] 21.4 µM | [16] 20.2 µM
inactive: all other assays above

COP(=S)(OC)Oc1ccc([N+](=O)[O-])cc1
active: [16] 32.8 µM
inactive: all other assays above

N#CN
inactive: all assays above

C#CCN1C(=O)COc2cc(F)c(N3C(=O)C4=C(CCCC4)C3=O)cc21
active: [1] 9.92 µM | [4] 8.81 µM | [12] 40.4 µM
inactive: all other assays above

CNC(=O)Oc1ccccc1OC(C)C
not listed: [6] | [8]
inactive: all other assays above
